Several values for one entry are separate records, joined by “and”; a condition that tells them apart may be missing. Equal values may be shown once. Among all 16,000 compounds or so, about 2,600 (16%) were called active. Another 20% or so got no clear call; they are omitted. The call rests on the fitted dose curve; in most records, active means well fitted curve in the direction sought with a large enough effect; inconclusive means small, poorly fitted or top-dose-only effect, or effect the other way; inactive means no such curve, though single readings can be large or run the other way. The list is a sample of the results. Where a structure was tested more than once in an assay, its records may differ in their call.
Molecular target: Cytochrome P450 2D6 (Homo sapiens) (UniProt P10635)
Sequence (P10635 whole entry, looked up): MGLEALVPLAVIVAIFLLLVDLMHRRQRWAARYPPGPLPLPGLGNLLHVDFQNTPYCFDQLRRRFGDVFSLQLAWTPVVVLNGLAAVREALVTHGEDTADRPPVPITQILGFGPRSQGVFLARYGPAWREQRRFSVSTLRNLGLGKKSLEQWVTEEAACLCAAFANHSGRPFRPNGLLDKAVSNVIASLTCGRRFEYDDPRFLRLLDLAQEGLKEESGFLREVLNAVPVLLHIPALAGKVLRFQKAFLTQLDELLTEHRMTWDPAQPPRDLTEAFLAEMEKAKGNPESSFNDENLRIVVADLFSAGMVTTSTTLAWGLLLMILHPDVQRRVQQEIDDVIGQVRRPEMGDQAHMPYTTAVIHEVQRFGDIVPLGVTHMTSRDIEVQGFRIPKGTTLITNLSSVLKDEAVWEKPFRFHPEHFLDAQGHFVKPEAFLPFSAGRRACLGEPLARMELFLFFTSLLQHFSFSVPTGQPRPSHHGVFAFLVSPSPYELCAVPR
Assay: Cytochrome panel assay with activity outcomes
Details: recombinant CYP, pro-luciferin dealkylation, luminescence, p450-cyp2d6; series mostly up to 57.1 µM
On the % scale 0 is the no-effect control and ±100 the full control effect.

Row | Structure (SMILES) | AC50 | activity, negative = inhibition
1 | CC(=O)c1cccc(NC(=O)c2csc(-n3nc(C)cc3C(F)(F)F)n2)c1 | inactive | –
2 | CC(=O)NN1C(=O)c2ccc(Oc3ccc([N+](=O)[O-])cc3)cc2C1=O | inactive | –
3 | O=C(NCc1cccnc1)C1COc2ccccc2O1 (stereo not drawn) | inactive | –
4 | COc1ccc(C(=O)N2CCC3(CCN(C(=O)Nc4cccc(F)c4)CC3)CC2)cc1 | inactive | –
5 | COc1ccc(NC(=O)N2CC3(CCN(S(C)(=O)=O)CC3)C2)cc1 | inactive | –
6 | Cc1cc(NC(=O)CCC(=O)N(CC2CCCO2)C(C(=O)NC2CCCC2)c2cccnc2)no1 (stereo not drawn) | inactive | –
7 | CCOC(=O)N/N=C1/C[C@@H](O)[C@@H](O)[C@@H]2[C@@H]3C(=O)N(Cc4ccc5c(c4)OCO5)C(=O)[C@H]3CC[C@@H]12 | – | 6.47% [at 11.4 µM] (inactive)
8 | CCOC(=O)N/N=C1/C[C@@H](O)[C@@H](O)[C@@H]2[C@@H]3C(=O)N([C@@H](C)c4ccccc4)C(=O)[C@H]3CC[C@H]12 | – | 18.4% [at 11.4 µM] (inactive)
9 | CCc1ccc(C(=O)N2CCC(c3nc4ccccc4s3)CC2)cc1 | inactive | –
10 | O=c1cnc2cnc(Nc3ccccc3)nc2n1CCc1ccccc1 | inactive | –
11 | CCOC(=O)c1sc(NC(=O)CSc2nc(C)cc(C)c2C#N)c(C#N)c1C | inactive | –
12 | Cn1c(C(F)(F)F)nc2c(=O)oc3ccccc3c21 | inactive | –
13 | CO/N=C(\C(=O)N[C@@H]1C(=O)N2C(C(=O)[O-])=C(C[N+]3(C)CCCC3)CS[C@@H]12)c1csc(N)n1 | inactive | –
14 | CNC(=O)Oc1ccc2c(c1)[C@@]1(C)CCN(C)[C@@H]1N2C | 1.26 µM (active) and 631 nM (active) | –
15 | O=c1c(-c2cccs2)nc2cnc(Oc3ccccc3)nc2n1Cc1cccs1 | inactive | –
16 | Cc1noc(C)c1C(=O)N1CCC2(CCCN(C(=O)NC(C)C)C2)CC1 | inactive | –
17 | C[C@@]12C=CC(=O)C=C1CC[C@@H]1[C@@H]2[C@H](O)C[C@]2(C)[C@@H]1CC[C@]2(O)C(=O)CO | inactive | –
18 | Cc1cccc(N2CCN(c3ccc(NC(=O)/C=C(/C(=O)O)c4ccccc4)cc3)CC2)c1 | inactive | –
19 | COc1ccccc1CCn1c(=O)c(-c2ccc(F)cc2)nc2cncnc21 | inactive | –
20 | CC1Cc2ccccc2N1C(=O)C1CCCCN1S(=O)(=O)c1ccccc1 (stereo not drawn) | inactive | –
21 | O=C(c1cc(C(F)(F)F)cc(C(F)(F)F)c1)N1CCC2(CC1)CCN(c1ncccn1)CC2 | inactive | –
22 | CCOC(=O)Oc1c(OC)cc(C(=O)O[C@H]2C[C@H]3CN4CCc5c([nH]c6cc(OC)ccc56)[C@@H]4C[C@H]3[C@@H](C(=O)OC)[C@@H]2OC)cc1OC | – | -7.6% [at 25.6 µM] (inactive)
23 | Nc1ncnc2c1ncn2[C@H]1O[C@@H](C(=O)OCCO)[C@@H](O)[C@H]1O | – | 17% [at 11.4 µM] (inactive)
24 | COc1ccc(CNCCC(c2ccc(OC(C)C)cc2)C(C)C)cc1OC (stereo not drawn) | 0.251 µM (active) | –

Row | Structure (SMILES) | AC50 | activity, negative = inhibition
25 | Cc1cnc2cc(Cl)ccc2c1SCC(=O)O | – | 8.22% [at 11.4 µM] (inactive)
26 | COC(=O)C/C=C\[C@@H](C)[C@@H](/C=N\O[C@@H](C)CN1CCCc2nc(C)c(C)cc21)NS(=O)(=O)c1ccc(C)cc1 | 3.16 µM (active) | –
27 | CN1CCN(c2nc3c(c(=O)n(C)c(=O)n3C)n2C)CC1 | – | 6.17% [at 11.4 µM] (inactive)
28 | COC(=O)C/C=C\[C@@H](C)[C@@H](/C=N\O[C@@H](C)c1cn([C@H](CO)Cc2ccccc2)nn1)NS(=O)(=O)c1ccc(C)cc1 | – | -17.6% [at 11.4 µM] (inactive)
29 | COc1cccc(Nc2ncc3nc(-c4cn(C)c5ccccc45)c(=O)n(CCC#N)c3n2)c1 | inactive | –
30 | Cc1cc(C)c(NC(=O)NC(=O)c2ccc(F)cc2)c(C)n1 | inactive | –
31 | CCOc1[nH]n(-c2ccc(Cl)cc2)c(=O)c1C=Nc1ccc(O)cc1 | inactive | –
32 | COc1ccc(CNc2ncncc2-c2ccccc2OC)c(OC)c1 | 12.6 µM (active) | –
33 | CN(Cc1ccco1)c1ncncc1-c1cccnc1 | inactive | –
34 | COc1ccc(CC(=O)Nc2ccc(-c3noc(-c4cccc(OC)c4)n3)cc2)cc1 | inactive | –
35 | CCCN(CCC)S(=O)(=O)c1ccc(C(=O)O)cc1 | inactive | –
36 | CC(Oc1ccccc1)C(=O)Nc1nc2c(s1)C(=O)CC(C)(C)C2 (stereo not drawn) | inactive | –
37 | O=c1ccc(Oc2nc(N3CCOCC3)nc(N3CCOCC3)n2)n[nH]1 | inactive | –
38 | CC(=O)Nc1ccc(NC2=Nc3ccccc3N3C2=Nc2c(c(C)nn2-c2ccccc2)C3c2ccccc2)cc1 (stereo not drawn) | inactive | –
39 | CC(=O)OC[C@@H]1O[C@@H](O/N=C2/C[C@@H](O)[C@@H](O)[C@@H]3[C@@H]4C(=O)N(C(C)(C)C)C(=O)[C@H]4CC[C@H]23)[C@H](OC(C)=O)[C@H](OC(C)=O)[C@@H]1OC(C)=O | – | 3.1% [at 11.4 µM] (inactive)
40 | COc1cc2c3cc1Oc1c(OC)c(OC)cc4c1[C@@H](Cc1ccc(O)c(c1)Oc1ccc(cc1)C[C@@H]3N(C)CC2)CN(C)C4 | – | 2.38% [at 11.4 µM] (inactive)
41 | COc1ccc2[nH]cc(CCNc3ncncc3-c3ccccc3C)c2c1 | 1.26 µM (active) | –
42 | NC(N)=NC(=O)Cc1c(Cl)cccc1Cl | inactive and 126 nM (active) | –
43 | COC(=O)C/C=C\[C@@H](C)[C@@H](/C=N\O[C@@H](C)c1cn([C@H](CO)Cc2ccccc2)nn1)OC | – | 15.1% [at 11.4 µM] (inactive) and 6.44% [at 11.4 µM] (inactive)
44 | CCOc1c2ccc(C(=O)NCc3ccccc3OC)cc2nn1CC | inactive | –
45 | COC(=O)N1CCC2(CC1)CN(C(c1ccccc1)c1ccccc1)C2 | 0.794 µM (active) | –
46 | N[C@H](C(=O)O)c1cc(O)cc(O)c1 | inactive | –
47 | CCN1CCc2nc(NC(=O)CC(c3ccccc3)c3ccccc3)sc2C1 | 0.316 µM (active) | –
48 | COc1ccc(NC(=O)CSc2nnc(Cc3cccn3C)n2CCc2ccccc2)c(OC)c1 | 3.98 µM (active) | –

Row | Structure (SMILES) | AC50 | activity, negative = inhibition
49 | COC(=O)C1=C(NC(=O)c2cccs2)CCS1 | inactive | –
50 | CCN(CC)S(=O)(=O)N1CCC(C(=O)NC2CCCC2)CC1 | inactive | –
51 | CCC1(c2ccccc2)C(=O)NCNC1=O | inactive | –
52 | CCc1c(C(C)O)oc2ccc3c(C)cc(=O)oc3c12 (stereo not drawn) | inactive | –
53 | Cc1cc(C)cc(N(C(=O)Cc2cccs2)C(C(=O)NC2CCCCC2)c2ccccn2)c1 (stereo not drawn) | inactive | –
54 | CCn1c(SCC(=O)N/N=C/C=C\c2ccccc2[N+](=O)[O-])nnc1-c1ccccc1 | inactive | –
55 | CCC(=O)NCCNC(=O)c1c(SC)nsc1SC | inactive | –
56 | COc1cc(-c2nnc(COC(=O)c3c4c(nc5ccccc35)CCCC4)o2)cc(OC)c1OC | inactive | –
57 | Cc1ccc(C2C(=O)N(C3CCCC3)CC(=O)N2CC2COc3ccccc3O2)cc1 (stereo not drawn) | inactive | –
58 | CO[C@]1(C2=NCCN2)COc2ccccc2O1 | inactive and 794 nM (active) | –
59 | O=c1cc(CSc2nnc(-c3cccnc3)n2-c2ccccc2F)nc2sccn12 | inactive | –
60 | CCN(C(=O)c1cnc(N2CCN(c3ncccn3)CC2)c2ccccc12)c1cccc(Cl)c1 | 10 µM (active) | –
61 | COCCNC(=O)CSc1nc2cc(OC)c(OC)cc2c(=O)n1Cc1ccco1 | inactive | –
62 | Cc1ccc(NC(=O)CCN2C(=O)c3ccncc3C2=O)cc1 | inactive | –
63 | CN(C)Cc1cc(C(C)(C)C)ccc1-c1ccc(C(C)(C)C)cc1CN(C)C | – | 4.2% [at 11.4 µM] (inactive)
64 | CCOc1ccc(NC(=O)C(=O)NCC2CCCN2CC)cc1 (stereo not drawn) | inactive | –
65 | COC(=O)c1ccc(Oc2nc(N(C)C)nc(N3CCOCC3)n2)cc1 | inactive | –
66 | Cc1ccccc1Cn1cc(NC(=O)CSc2nc3c(c(C(F)(F)F)n2)CCc2ccccc2-3)cn1 | inactive | –
67 | Cc1cccc(NC(=O)Cn2cccc2)c1 | inactive | –
68 | N=c1sc2ccccc2n1CCS (tested in a mixture with another compound) | 0.316 µM (active) | –
69 | Nc1ncnc2c1ncn2[C@@H]1CCCO1 | inactive | –
70 | CC(C)COC[C@H](CN(Cc1ccccc1)c1ccccc1)N1CCCC1 | inactive and 15.8 nM (active) | –
71 | COc1ccc(/C=C(\C#N)C(=O)NCC2CCCO2)cc1OC (stereo not drawn) | inactive | –
72 | COc1ccc(-c2coc3cc4oc(=O)cc(C)c4cc23)cc1F | inactive | –

Row | Structure (SMILES) | AC50 | activity, negative = inhibition
73 | COc1ccc(O[C@H]2C=C[C@@H](c3ccccc3)O[C@@H]2CO/N=C(\C)CCN2CCCc3nc(C)c(C)cc32)cc1 | 3.16 µM (active) | –
74 | COc1ccc(COC(=O)N/N=C2/C[C@@H](O)[C@@H](O)[C@@H]3[C@@H]4C(=O)N([C@@H](C)c5ccccc5)C(=O)[C@H]4CC[C@H]23)cc1 | – | -3.9% [at 11.4 µM] (inactive)
75 | COc1ccc2cc3[n+](cc2c1OC)CCc1cc2c(cc1-3)OCO2 | 2.51 µM (active) | –
76 | CCOC(=O)c1nc2sc(C)c(C)c2c(=O)[nH]1 | inactive | –
77 | CCOCCCn1cnc2c([nH]c3cc(OC)ccc32)c1=O | inactive | –
78 | Cc1ccc(Oc2nnc(-c3ccccc3)cc2C#N)cc1 | inactive | –
79 | Cc1ccccc1NC1=NC(=S)N(c2ccccc2)C12CCOC(C)(C)C2 (stereo not drawn) | inactive | –
80 | O=C(CSc1nc2ccccc2s1)N1c2ccccc2Sc2ccc(C(F)(F)F)cc21 | inactive | –
81 | CC[C@@]12CCCN3CCc4c(n(c5ccccc45)C(=O)C1)[C@H]32 | 20 nM (active) and 251 nM (active) | –
82 | CCCCCCCCCCCCC/C=C\[C@@H](O)[C@@H](N)CO | 15.8 µM (active) | –
83 | O=C(NCCOC12CC3CC(CC(C3)C1)C2)c1cccc(Br)c1 | inactive | –
84 | CCCc1nnc(NC(=O)C(CC)OC(=O)c2cc(C)nc3ccccc23)s1 (stereo not drawn) | inactive | –
85 | Fc1ccc(Nc2ccnc(-c3ccc4c(c3)OCO4)n2)cc1 | 10 µM (active) | –
86 | Cc1c(Cl)cccc1Nc1ccccc1C(=O)O | inactive | –
87 | CCn1c2ccc(Cl)cc2c2nc3ccccc3nc21 | inactive | –
88 | CC(=O)c1cc(C#N)c(Oc2cccc(C(F)(F)F)c2)nc1C | inactive | –
89 | N#Cc1cccc(NC(=O)N2CC3(CCN(C(=O)c4ccco4)CC3)C2)c1 | inactive | –
90 | C[C@H]1C[C@H]2[C@H]3CCC4=CC(=O)C=C[C@@]4(C)[C@]3(F)[C@H](O)C[C@]2(C)[C@@]1(O)C(=O)COP(=O)(O)O | – | 2.95% [at 11.4 µM] (inactive)
91 | CCn1c(SCC(=O)Nc2nc3ccc(C)cc3s2)nc2c(c1=O)SC(C)C2 (stereo not drawn) | inactive | –
92 | CCC(C)OC(=O)C1=C(C)NC(=O)CC1c1ccccc1OC (stereo not drawn) | inactive | –
93 | O=C(NNC(=S)Nc1ccccc1)C1CC1 | inactive | –

Reference: PubChem BioAssay AID1851 (National Center for Advancing Translational Sciences (NCATS), 2009)
